# Measured values taken from the supplement of paper PMC6555819.
# Tests used:
# Assay in all cases: PBM binding z-score (relative to random genomic background probes); higher = stronger binding; sequences stand for … in GC…GCGATTGACAGCGTAGAATGAAGG
# [1] = tested on: FXR:RXRa (NR concentration 270 nM, RXRa partner concentration 90 nM)
# Outline: (§1)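 For binding z-scores, the reference was random background probes on custom Agilent 4×180K protein-binding microarrays. These arrays were incubated 1 h with ligand-free nuclear receptor dimers in PBS pH 7.4, 2% milk, 0.02% Triton X-100, 1 mM DTT, 0.2 mg/mL BSA and 0.4 mg/ml salmon testes DNA. Fluorescence was scanned after antibody detection of each partner (one per run) and regression-normalized.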
# [2] = tested on: LXRa:RXRa (NR concentration 270 nM, RXRa partner concentration 90 nM)
# Outline: as §1
# [3] = tested on: LXRa homodimer (NR concentration 270 nM)
# Outline: as §1
# [4] = tested on: LXRb:RXRa (NR concentration 270 nM, RXRa partner concentration 90 nM)
# Outline: as §1
# [5] = tested on: LXRb homodimer (NR concentration 270 nM)
# Outline: as §1
# [6] = tested on: PPARa:RXRa (NR concentration 270 nM, RXRa partner concentration 90 nM)
# Outline: as §1
# [7] = tested on: PPARg:RXRa (NR concentration 180 nM, RXRa partner concentration 90 nM)
# Outline: as §1
# [8] = tested on: PPARg:RXRa 270nM:90nM, anti-RXR (NR concentration 270 nM, RXRa partner concentration 90 nM)
# Outline: as §1
# [9] = tested on: PPARg:RXRa 30nM:10nM, anti-RXR (NR concentration 30 nM, RXRa partner concentration 10 nM)
# Outline: as §1
# [10] = tested on: PPARg:RXRa 90nM:30nM, anti-RXR (NR concentration 90 nM, RXRa partner concentration 30 nM)
# Outline: as §1
# [11] = tested on: PPARg:RXRa DBDmut IVT, anti-RXR (DBD mutation: RXRa K156A/R161A, NR concentration 270 nM, RXRa partner concentration 90 nM)
# Outline: as §1
# [12] = tested on: PPARg:RXRa IVT, anti-PPARg (NR concentration 270 nM, RXRa partner concentration 90 nM)
# Outline: as §1
# [13] = tested on: PPARg DBDmut:RXRa IVT, anti-PPARg (DBD mutation: PPARg1 K132A/R137A, NR concentration 270 nM, RXRa partner concentration 90 nM)
# Outline: as §1
# [14] = tested on: PPARg DBDmut IVT, anti-PPARg (DBD mutation: PPARg1 K132A/R137A, NR concentration 270 nM)
# Outline: as §1
# [15] = tested on: PPARg homodimer (NR concentration 180 nM)
# Outline: as §1
# [16] = tested on: PXR:RXRa (NR concentration 270 nM, RXRa partner concentration 90 nM)
# Outline: as §1
# [17] = tested on: PXR homodimer (NR concentration 270 nM)
# Outline: as §1
# [18] = tested on: RARa:RXR (NR concentration 270 nM, RXRa partner concentration 90 nM)
# Outline: as §1
# [19] = tested on: RARa homodimer (NR concentration 270 nM)
# Outline: as §1
# [20] = tested on: RARb:RXRa (NR concentration 270 nM, RXRa partner concentration 90 nM)
# Outline: as §1
Sequence,PBM binding z-score [1],PBM binding z-score [2],PBM binding z-score [3],PBM binding z-score [4],PBM binding z-score [5],PBM binding z-score [6],PBM binding z-score [7],PBM binding z-score [8],PBM binding z-score [9],PBM binding z-score [10],PBM binding z-score [11],PBM binding z-score [12],PBM binding z-score [13],PBM binding z-score [14],PBM binding z-score [15],PBM binding z-score [16],PBM binding z-score [17],PBM binding z-score [18],PBM binding z-score [19],PBM binding z-score [20]
CGTCCAAGGTGATAGGAGGTCAGTGAAGACAGAT,1.74,2.85,0.6,1.86,-0.299,2.71,1.06,1.49,0.0813,0.512,1.37,2.78,0.0253,0.186,1.91,3.57,0.47,2.31,0.367,2.85
GCTAGCAGGTCATTTGGGTCACTCAATGACGGGC,5.14,3.76,2.34,3.32,0.927,4.37,3.89,4.06,1.29,2.66,3.89,4.84,0.133,-0.577,1.31,3.98,4.92,3.92,0.247,3.94
CCAGACAGGGGAGAAGGTAACTCAGCCTCGATTA,-0.354,-0.331,-0.147,-0.0664,-0.72,-0.0873,0.239,0.0493,-0.552,0.0211,0.0282,-0.359,-0.398,-1.2,0.413,-0.427,-0.0553,-0.353,0.21,-0.286
GCTTGTAGATCTAGGTTAAGAAAGACTAAGCTAA,-0.373,-0.228,-0.5,-0.166,-0.791,1.14,0.547,0.539,0.267,0.418,3.21,3.27,0.608,0.399,-1.08,-0.4,-0.246,0.0619,-0.0444,0.0938
CAGCCTAGGGCAGGGCCAGTATAGGAGGAACGTT,-0.713,-0.785,-0.921,-1.11,-1.4,-0.747,-0.037,-0.861,-0.884,-1.24,-0.842,-0.372,-2.01,-1.9,-1.39,-1.13,-0.815,-0.853,-0.656,0.716
GGAACGAGGGCAAGTTGATAACAGAGTTTGATGG,0.773,0.307,-0.071,0.262,-0.233,1.76,1.52,1.14,0.316,1.03,3.17,2.87,0.0927,0.0422,0.807,0.857,0.526,0.565,-0.181,2.38
CCAACTGGGGCAAAGGTTACCATACTCAGTACGA,1.45,1.76,0.221,2.29,-0.694,6.03,11.6,9.99,9.26,10.5,6.6,6.7,0.471,-0.285,1.54,2.39,0.017,4.34,0.873,2.65
